The nature of test [1]: p53 stabilisation in HPV-positive human cells, imaging, p53-positive nuclei imaging, 24 h, 48 h (AID 1508601). Conditions: 24/48 h.
Test [2] has as its target Cellular tumor antigen p53 (Homo sapiens) (UniProt P04637). The test is described as above. As to conditions: 24/48 h, stronger effect = higher value.
[3] abbreviates: measured here: cell number at 24 h, concentration not given here.
Setting [4] is: measured here: cell number at 48 h, concentration not given here.
The mark [5] stands for this setting: measured here: p53 positive nuclei at 24 h, concentration not given here.
Where [6] appears, read: measured here: cell number at 24 h, Library stock concentration: 10 mM.
The mark [7] stands for this setting: measured here: cell number at 48 h, Library stock concentration: 10 mM.
[8] abbreviates: Library stock concentration: 10 mM.
The mark [9] stands for this setting: measured here: p53 positive nuclei at 24 h, Library stock concentration: 10 mM.
Setting [10] is: measured here: cell number at 24 h, Library stock concentration: 3.33 mM.
The mark [11] stands for this setting: measured here: cell number at 48 h, Library stock concentration: 3.33 mM.
Where [12] appears, read: Library stock concentration: 3.33 mM.
The mark [13] stands for this setting: measured here: p53 positive nuclei at 24 h, Library stock concentration: 3.33 mM.
The mark [14] stands for this setting: measured here: cell number at 24 h, Library stock concentration: 46 uM.
The mark [15] stands for this setting: measured here: cell number at 24 h, Library stock concentration: 278 uM.
The mark [16] stands for this setting: measured here: cell number at 24 h, Library stock concentration: 1.67 mM.
Where [17] appears, read: measured here: cell number at 48 h, Library stock concentration: 46 uM.
Setting [18] is: measured here: cell number at 48 h, Library stock concentration: 278 uM.
Where [19] appears, read: measured here: cell number at 48 h, Library stock concentration: 1.67 mM.
[20] abbreviates: Library stock concentration: 46 uM.
[21] abbreviates: Library stock concentration: 278 uM.
[22] abbreviates: Library stock concentration: 1.67 mM.
Where [23] appears, read: measured here: p53 positive nuclei at 24 h, Library stock concentration: 46 uM.
Where [24] appears, read: measured here: p53 positive nuclei at 24 h, Library stock concentration: 278 uM.
[25] abbreviates: measured here: p53 positive nuclei at 24 h, Library stock concentration: 1.67 mM.

Molecules are shown by their SMILES. “And” between values parts separate entries of the source, which are not always exact repeats. Equal values may be shown once. Among all 5,700 compounds or so, about 85 (1%) were called active. No stated cut-off is given here; in the data, active means p53-positive nuclei above about 36% (passing the limit was not always enough); inactive means the rest. The entries come from a sample that favours actives as a whole.

This is an account of results in PubChem BioAssay AID1508601 (ICCB-Longwood Screening Facility, Harvard Medical School, 2020).

Chain of Cellular tumor antigen p53 (Homo sapiens) (P04637 whole entry, looked up): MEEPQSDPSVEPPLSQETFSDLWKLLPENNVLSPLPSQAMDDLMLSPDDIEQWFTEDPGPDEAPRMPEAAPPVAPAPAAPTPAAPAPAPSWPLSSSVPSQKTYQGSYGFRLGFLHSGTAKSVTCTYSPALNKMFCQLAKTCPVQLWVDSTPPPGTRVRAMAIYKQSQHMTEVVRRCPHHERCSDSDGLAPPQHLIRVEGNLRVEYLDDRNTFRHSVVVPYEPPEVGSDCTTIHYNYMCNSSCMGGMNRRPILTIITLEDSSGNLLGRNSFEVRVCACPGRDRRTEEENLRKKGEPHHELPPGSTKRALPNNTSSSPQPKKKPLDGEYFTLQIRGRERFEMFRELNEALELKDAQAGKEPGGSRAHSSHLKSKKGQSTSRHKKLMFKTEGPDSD

With `O=C(O)CCC/C=C\C[C@@H]1[C@@H](/C=C/[C@H](O)CCc2ccccc2)[C@H](O)C[C@@H]1O`, the nuclei count, normalised came to 107% in test [1] (setting [3]) and 108% in test [1] (setting [4]). The results for the p53-positive nuclei, normalised in test [2] (concentration not given here) and in test [2] (setting [5]) were -0.104% (inactive) and -0.0183%, respectively.
On to `O=C(O)CCCC=CCC1C(O)CC(O)C1C=CC(O)COc1cccc(Cl)c1` (configuration not stated), for which the nuclei count, normalised in test [1] (measured here: cell number at 24 h, Library stock concentration: 80 uM) came to 91.3%; in test [1] (measured here: cell number at 24 h, Library stock concentration: 400 uM), 83%; in test [1] (measured here: cell number at 24 h, Library stock concentration: 2 mM) it was 71%; in test [1] (setting [6]) it was 62.6%; in test [1] (measured here: cell number at 48 h, Library stock concentration: 80 uM) it was 91.4%; in test [1] (measured here: cell number at 48 h, Library stock concentration: 400 uM) it was 86.3%. The nuclei count, normalised in test [1] (measured here: cell number at 48 h, Library stock concentration: 2 mM) worked out at 76.4%; in test [1] (setting [7]), 62.3%. In addition, the p53-positive nuclei, normalised was -0.163% (inactive) in test [2] (Library stock concentration: 80 uM); -0.108% (inactive) in test [2] (Library stock concentration: 400 uM); 0.08% (inactive) in test [2] (Library stock concentration: 2 mM); 0.269% (inactive) in test [2] (setting [8]); 0.18% in test [2] (measured here: p53 positive nuclei at 24 h, Library stock concentration: 80 uM); 0.0351% in test [2] (measured here: p53 positive nuclei at 24 h, Library stock concentration: 400 uM). In addition, the p53-positive nuclei, normalised in test [2] (measured here: p53 positive nuclei at 24 h, Library stock concentration: 2 mM) was 0.0627%; in test [2] (setting [9]) it was -0.0194%.
Turning to `COC1=C2CC(C)CC(OC)C(O)C(C)C=C(C)C(OC(N)=O)C(OC)C=CC=C(C)C(=O)NC(=CC1=O)C2=O` (configuration not stated), the nuclei count, normalised in test [1] (setting [10]) amounted to 40.1%; in test [1] (setting [11]), 28.1%. The p53-positive nuclei, normalised in test [2] (setting [12]) is -0.0882% (inactive); in test [2] (setting [13]), -0.356%.
As for `CCCCCN=C(N)N/N=C/c1c[nH]c2ccc(OC)cc12`, the nuclei count, normalised was 107% in test [1] (setting [3]); 112% and 109% in test [1] (setting [4]). Moreover, the p53-positive nuclei, normalised in test [2] (concentration not given here) is -0.135% (inactive) and -0.2% (inactive); in test [2] (setting [5]), 0.0257% and -0.191%.
As for `CC1C[C@H]2[C@@H]3CCC4=CC(=O)C=C[C@]4(C)[C@@H]3C(=O)C[C@]2(C)[C@]1(O)C(=O)CO` (some centres not stated), the nuclei count, normalised is 104% in test [1] (setting [10]) and 88.5% in test [1] (setting [11]). Further, the p53-positive nuclei, normalised in test [2] (setting [12]) is 1.05% (inactive); in test [2] (setting [13]), 1.05%.
Consider `CN(CCC(Oc1ccc(-c2ccccc2)cc1)c1ccc(F)cc1)CC(=O)O` (configuration not stated), for which the nuclei count, normalised in test [1] (setting [14]) is 112%; in test [1] (setting [15]), 111%; in test [1] (setting [16]) it was 107%; in test [1] (setting [6]), 115%; in test [1] (setting [17]) it was 109%; in test [1] (setting [18]), 113%. Also, the results for the nuclei count, normalised in test [1] (setting [19]) and in test [1] (setting [7]) were 104% and 110%, respectively. Besides, the p53-positive nuclei, normalised in test [2] (setting [20]) is -0.199% (inactive); in test [2] (setting [21]), -0.17% (inactive); in test [2] (setting [22]), 0.114% (inactive); in test [2] (setting [8]), -0.129% (inactive); in test [2] (setting [23]), -0.152%; in test [2] (setting [24]), -0.0916%. The p53-positive nuclei, normalised in test [2] (setting [25]) was -0.153%; in test [2] (setting [9]), -0.0944%.
Turning to `O=C1CC(c2ccc([N+](=O)[O-])cc2)=NN1c1ccccc1`, the nuclei count, normalised came out at 114% in test [1] (setting [14]); 115% in test [1] (setting [15]); 116% in test [1] (setting [16]); 117% in test [1] (setting [6]); 107% in test [1] (setting [17]); 109% in test [1] (setting [18]). Further, the nuclei count, normalised in test [1] (setting [19]) amounted to 110%; in test [1] (setting [7]), 106%. Besides, the p53-positive nuclei, normalised in test [2] (setting [20]) is -0.127% (inactive); in test [2] (setting [21]), 0.0933% (inactive); in test [2] (setting [22]), -0.137% (inactive); in test [2] (setting [8]), -0.204% (inactive); in test [2] (setting [23]), -0.0266%; in test [2] (setting [24]), 0.0349%. Also, the p53-positive nuclei, normalised in test [2] (setting [25]) turned out to be 0.0231%; in test [2] (setting [9]), 0.0862%.
Take `CC(O)[C@H]1C(=O)N2C(C(=O)OCOC(=O)C(C)(C)C)=C(SC3CN(C4=NCCS4)C3)C(C)[C@@H]12` (some centres not stated): the nuclei count, normalised was 106% in test [1] (setting [10]) and 101% in test [1] (setting [11]). The p53-positive nuclei, normalised is -0.0394% (inactive) in test [2] (setting [12]) and -0.252% in test [2] (setting [13]).
In the same order, the values of `CC1(C)SC2C(NC(=O)C(NC(=O)N3CCNC3=O)c3ccccc3)C(=O)N2C1C(=O)O` (configuration not stated) are 118%, 111%, -0.143% (inactive) and -0.242%.
